Most compounds without a hit are left out; they make up all but 27% or so of the library.
CYP2C9 inhib: human CYP2C9 inhibition. CYP2C9 Supersomes, luciferin-H conversion, luminescence. inhibition, % at 5 µM. P11712. 20% of 96,000 active;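 active = blocking of liver enzyme CYP2C9 beyond about 50% at 5 µM, limit read from the data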
CYP2C9 activ: increases human cytochrome P450 2C9 activity; activation factor at 5 µM; recombinant CYP2C9, luciferin-H conversion, luminescence; hits give high values; factor 1 = untreated enzyme, 0 = blocked; 1.4% of 96,000 active; P11712; AID 1024;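 active = activation factor of 2 or more for CYP2C9 at a 5 µM dose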;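 note: 0 = sulfaphenazole-blocked wells and 1 = vehicle-only wells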
Cav3 T inh: human Cav3.2 channel inhibition, primary screen; O95180; Cav3.2-expressing cells, Fluo-4 calcium fluorescence FDSS; hits give low values; B-score at 10 µM; 4% of 100,000 active;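 active = single-dose well whose peak fluorescence ratio is a statistical outlier from its plate by either plate-standardised score or position-corrected B-score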
CYP2C19 activ: increases human CYP2C19 enzyme activity | activation factor at 5 µM | P33261 | 96,000 tested, under 10 active | AID 1025 | recombinant CYP2C19, luciferin-H EGE luminescence; hits give high values; 0 = fully inhibited enzyme, 1 = untreated enzyme;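 active = activation factor of at least 2 at 5 µM in the primary screen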;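 note: 0 = wells with 2.5 mM tranylcypromine and 1 = vehicle-only wells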
CYP2C19 inh: blocks human cytochrome P450 2C19. inhibition, % at 5 µM. CYP2C19 Supersomes, luciferin-H EGE luminescence, 30 min. P33261. 21% of 96,000 active. AID 778;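 active = CYP2C19 inhibition above a set limit at 5 µM in the primary screen, cut at about 50% in these data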;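 note: plate controls were negative control wells for no effect and 2.5 mM tranylcypromine positive control for full effect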
Numbers without * were called inactive; nt = not tested or not shown.

SMILES | CYP2C9 inhib | CYP2C9 activ | Cav3 T inh | CYP2C19 activ | CYP2C19 inh
O=c1c(/C=N/O)coc2ccc3ccccc3c12 | -96 | 2* | nt | 1 | 0
COc1ccc(-c2cc(N)n(CCC#N)n2)c(OC)c1 | -6 | 1.1 | 0.31 | 0.9 | 12
CCCCCCOC1(c2ccccc2)OC(=O)c2ccccc21 (stereo not given) | 62* | 0.4 | nt | 0.4 | 56*
O=S(=O)(Nc1ccc(N2CCOCC2)cc1)c1ccc(Cl)s1 | 100* | 0 | -0.94 | 0 | 100*
Cc1cc(-c2ccccc2)nc2[nH]n(-c3ccccc3)c(=O)c12 | 59* | 0.4 | 1.4 | 0.9 | 10
COc1ccc2nc(SCC(N)=O)[nH]c2c1 | -16 | 1.2 | 0.13 | 1.1 | -13
CN(CC(=O)N1CCN(C2CCCCC2)CC1)S(=O)(=O)c1cccc2nsnc12 | 12 | 0.9 | 1.5 | 1.1 | -10
COc1ccc(C(=O)c2ccccc2)cc1Br | -119 | 2.2* | -1 | 0.5 | 50
c1ccc2nc(-c3nc4ccccc4[nH]3)ccc2c1 | 10 | 0.9 | -0.11 | 0.6 | 40
Cc1cc(C)cc(OCC(=O)Nc2cccc(-c3nc4ncccc4o3)c2)c1 | 24 | 0.8 | -1 | 0.8 | 19
CCOc1cc(N2C(=O)CC3CS(=O)(=O)CC32)c(OCC)cc1NC(=O)c1ccccc1 (stereo not given) | -5 | 1 | -0.1 | 1.1 | -10
CC(=O)N1CCCc2cc(S(=O)(=O)CCC(=O)N3CCN(c4cccc(C)c4)C(C)C3)ccc21 (stereo not given) | 19 | 0.8 | nt | 0.4 | 58*
C=CCSc1nnc(-c2ccccc2NC(=O)CC)c(=O)[nH]1 | 52* | 0.5 | -0.78 | 1.1 | -5
O=[N+]([O-])c1ccc(NC(=S)N/C(=N/CS(=O)(=O)c2ccccc2)c2ccccc2)cc1 | 58* | 0.4 | -0.7 | 0.7 | 29
O=c1[nH]c2cc3c(cc2cc1CN(Cc1nnnn1C1CCCC1)C1CCCC1)OCCO3 | -12 | 1.1 | -0.65 | 1.1 | -9
CC1(C)CC(=O)C2=C(C1)OC(c1cccs1)C(C#N)=C2N (stereo not given) | 68* | 0.3 | 1.1 | 0.2 | 83*
COc1cccc(-c2csc3nnc(SCC(=O)c4ccc(NC(C)=O)cc4)n23)c1 | 25 | 0.8 | 0.39 | 0.8 | 18
O=C1c2oc3ccccc3c(=O)c2C(c2cccnc2)N1Cc1ccco1 (stereo not given) | 18 | 0.8 | 0.14 | 0.9 | 5
CCOC(=O)C(NC(C)=O)(N1CCc2ccccc2C1)C(F)(F)F (stereo not given) | 92* | 0.1 | -1.2 | 0.3 | 75*
CC(=O)N(C)c1ccc(OCC(O)Cn2c3ccc(Cl)cc3c3cc(Cl)ccc32)cc1 (stereo not given) | 54* | 0.5 | 0.068 | 0.7 | 31
COc1cccc(NC(=O)CCP(C)(=O)O)c1 | -11 | 1.1 | nt | 1.1 | -14
CCOc1ccccc1N(CC(=O)NCc1ccc(OC)cc1)S(C)(=O)=O | 62* | 0.4 | 1.6 | 0.1 | 89*
CSc1cc(-c2ccccc2)n(Cc2ccc(Cl)cc2Cl)c(=O)c1C#N | 51* | 0.5 | -0.56 | 0.8 | 15
Cc1cc(S(=O)(=O)N2CCN(c3ncccn3)CC2)ccc1-n1cnnn1 | nt | nt | 1.9 | nt | nt
O=C(c1ccc(F)cc1)N1CCC(N2CCCCCC2)CC1 | 2 | 1 | -0.55 | 1 | 3
SMILES | CYP2C9 inhib | CYP2C9 activ | Cav3 T inh | CYP2C19 activ | CYP2C19 inh
COC(=O)C1=C(C)N(CC2CCCO2)C(=O)/C1=C\c1ccc(O)cc1 (stereo not given) | 63* | 0.4 | 1.2 | 0.5 | 50*
N#CCCN(C(=O)CSc1nc(-c2ccccc2)cn1N)c1ccc(F)cc1 | 14 | 0.9 | 1.3 | 1 | -3
Cc1ccc(Cn2nc(C)c(NC(=O)c3nn(C)cc3Cl)c2C)cc1 | nt | nt | 0.77 | nt | nt
O=C(c1ccc(COCC(F)(F)F)o1)N1CCCCCC1 | 4 | 1 | 0.92 | 0.5 | 51*
Cc1ccc(NC(=O)CSc2nnc(Cn3cnc4ccccc43)o2)c(C)c1 | nt | nt | -0.055 | nt | nt
CSc1nnc(-c2cc3ccccc3cc2O)n1C | 12 | 0.9 | 0.78 | 0.9 | 6
COc1ccc(C2C=C(c3ccc(C)cc3)Nc3ncnn32)cc1 (stereo not given) | 34 | 0.7 | nt | 0.7 | 28
Cc1ccc(N2C(=O)C3Sc4[nH]c(=O)sc4C(c4ccccc4)C3C2=O)cc1 (stereo not given) | 43 | 0.6 | -0.051 | 0.6 | 37
COc1ccc2nc(N3CCCC3)[nH]c2c1 | 2 | 1 | 1.2 | 0.9 | 7
Clc1cc(Cl)c(OCc2nc(-c3ccccn3)no2)cc1Cl | 7 | 0.9 | -0.014 | 0.9 | 8
Cc1nc2ncnn2c(C)c1Cc1c(Cl)cccc1Cl | 30 | 0.7 | -0.41 | 0.4 | 62*
CC(C)CC(NC(=O)C(Cc1ccc(OCc2ccccc2)cc1)NC(=O)OC(C)(C)C)C(N)=O (stereo not given) | 44 | 0.6 | -4.8* | 0.7 | 28
O=C(CCc1nc(-c2ccccc2)no1)NCc1cccnc1 | 51* | 0.5 | -0.14 | 1 | 2
CC(C)(C)c1ccc(C(O)CCCN2CCC(C(O)(c3ccccc3)c3ccccc3)CC2)cc1 (stereo not given) | nt | nt | -4.8* | nt | nt
O=S(=O)(Nc1cccc(-c2cn3cccnc3n2)c1)c1ccc(-c2ccccc2)cc1 | 100* | 0 | nt | 0.2 | 81*
COc1ccc(NC(C)=O)cc1NC(=O)CN1CCN(C(=O)c2ccco2)CC1 | 3 | 1 | 0.94 | 1 | -2
CC1CCCC(C)N1c1nnc(NC(=O)Cn2c(=O)oc3ccccc32)s1 (stereo not given) | 12 | 0.9 | nt | 1 | 0
CCCCCCc1cc2cc(-c3nnc(-c4ccccc4OC)o3)c(=O)oc2cc1O | 97* | 0 | -4.2* | 0.5 | 48
O=C(CSc1nnnn1-c1ccc2c(c1)OCO2)NCc1ccccc1 | 33 | 0.7 | -0.83 | 0.1 | 92*
CCOC(=O)N1CCN(C(=O)CCSc2ccccc2)CC1 | 38 | 0.6 | 0.25 | 0.3 | 71*
COc1ccc(Cl)cc1S(=O)(=O)Oc1ccc(NC(C)=O)cc1 | nt | nt | -0.22 | nt | nt
O=C(NCCc1csc(-c2ccc(C(F)(F)F)cc2)n1)c1cccs1 | 75* | 0.2 | -6.1* | 0.6 | 41
O=C(O)c1ccc(NS(=O)(=O)c2cc(Cl)ccc2Cl)cc1O | 20 | 0.8 | 0.42 | 1 | -1
CCc1cc(C(=O)Cc2cnn(-c3ccccc3)c2)c(O)cc1O | 22 | 0.8 | -0.0022 | 0.4 | 55*
CCO[C@H]1OC(C(N)=O)=C[C@@H](C)[C@@H]1CCCO | nt | nt | -0.03 | nt | nt
SMILES | CYP2C9 inhib | CYP2C9 activ | Cav3 T inh | CYP2C19 activ | CYP2C19 inh
CC1CCN(C(=O)CN(c2ccc3c(c2)OCO3)S(C)(=O)=O)CC1 | -28 | 1.3 | -0.24 | 0.6 | 38
CCOC(=O)c1c(C)[nH]c(C(=O)Cn2c(=O)oc3ccccc32)c1C | 9 | 0.9 | -1.5 | 1 | -3
O=C(O)CN1C(=O)COc2cc(S(=O)(=O)N3CCCC3)ccc21 | 11 | 0.9 | -0.56 | 1 | -2
Cn1c(=O)n(CC(=O)N2CCOCC2)c2ccccc21 | nt | nt | 0.69 | nt | nt
COc1ccc(S(=O)(=O)N(C)CC(=O)Nc2ccc3c(c2)OCO3)cc1 | 54* | 0.5 | 0.032 | 0.4 | 61*
COc1ccc(CCNS(=O)(=O)c2ccc3c(c2)CCN3C(=O)C2CC2)cc1OC | 66* | 0.3 | -4.8e-05 | 0.6 | 45
CC1(C)C(=O)OC(C(=O)c2ccc(C(C)(C)C)cc2)C(C)(C)C1=O (stereo not given) | 40 | 0.6 | -0.26 | 0.9 | 5
Cc1ccccc1-n1c(C)nnc1SCC(=O)NCC1CCCO1 (stereo not given) | -55 | 1.6 | 0.11 | 0.9 | 10
CNc1nc(C)nc(-c2ccccc2O)n1 | -112 | 2.1* | nt | 0.8 | 16

Screening data: PubChem, several laboratories
